Measurements taken from PubChem BioAssay.
Values without a mark were called inactive. The source made the active and inactive calls. Rule as the data show it: active = inhibition above about 42%; inactive = the rest.

target: Nuclear receptor subfamily 5 group A member 2 (Homo sapiens) (UniProt O00482); assay: NR5A2 activity suppression in reporter cells – cell-based, luminescence, confirmation (AID 651613); details: cell-based LRH-1 luciferase reporter, inverse agonism; at 3.6 µM; stronger effect = higher value;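 also: HEK293T cells co-transfected with LRH-1 and StAR promoter luciferase reporter; 0% = vehicle wells and 100% = parental cells lacking receptor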
Sequence (O00482 whole entry, looked up): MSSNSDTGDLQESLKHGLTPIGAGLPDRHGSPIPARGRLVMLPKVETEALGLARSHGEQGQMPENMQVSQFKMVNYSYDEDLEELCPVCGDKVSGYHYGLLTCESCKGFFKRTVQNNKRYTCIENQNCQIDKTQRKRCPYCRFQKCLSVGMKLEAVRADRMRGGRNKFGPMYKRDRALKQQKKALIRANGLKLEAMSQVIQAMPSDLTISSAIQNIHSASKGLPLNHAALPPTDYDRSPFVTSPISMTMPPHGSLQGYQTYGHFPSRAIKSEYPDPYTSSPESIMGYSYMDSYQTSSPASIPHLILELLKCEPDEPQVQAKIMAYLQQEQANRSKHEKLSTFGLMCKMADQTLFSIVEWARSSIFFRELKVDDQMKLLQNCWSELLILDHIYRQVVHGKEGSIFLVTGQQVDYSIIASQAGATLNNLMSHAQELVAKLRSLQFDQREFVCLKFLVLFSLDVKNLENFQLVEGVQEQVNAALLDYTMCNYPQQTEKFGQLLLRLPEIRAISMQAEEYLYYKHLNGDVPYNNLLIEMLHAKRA

**Q.** Which inhibition does the source give for `COc1ccc(-c2cc(NC=O)c3ncc(-c4ccc(C(C)=O)cc4)n3c2)cn1` here?
**A.** 66% (active)

**Q.** Which inhibition does the source give for `O=C(Cc1ccc(Cl)cc1Cl)Nc1ccncc1` here?
**A.** 76.1% (active)

**Q.** Which inhibition does the source give for `c1ccc(Oc2nc(-c3cccnc3)nc3ccccc23)cc1` here?
**A.** 57.3% (active)

**Q.** For `Cc1cc(O)c(NC(=O)c2cc([N+](=O)[O-])ccc2Cl)cc1C`, which inhibition is on record?
**A.** 53.6% (active)

**Q.** How did the inhibition turn out when `Cc1cc(C)n(-c2nc(Nc3ccccc3C(F)(F)F)nc(-n3nc(C)cc3C)n2)n1` was run?
**A.** 21.6%

**Q.** Which inhibition does the source give for `COc1cccc(C2c3cc4c(cc3OC(N3CCOCC3)C2C)OCO4)c1O` (centres undefined) here?
**A.** 51.8% (active)

**Q.** `c1ccc(-n2nnnc2-c2cccc3ccccc23)cc1` was tested. Which inhibition did it give?
**A.** 52.5% (active)

**Q.** For `COc1cc(-c2noc(C)c2/C=C/c2ccc(N)cc2)cc(OC)c1OC`, which inhibition is on record?
**A.** 38.5%

**Q.** How did the inhibition turn out when `COc1ccccc1-n1c(SCC(=O)Nc2ccc(F)cc2)nc2c(c1=O)SCC2` was run?
**A.** 54.9% (active)

**Q.** How did the inhibition turn out when `O=C(Cn1cc(COc2ccc(C(=O)c3ccccc3)cc2)nn1)c1ccc(O)cc1` was run?
**A.** 47.4% (active)

**Q.** For `Cc1ccc(S(=O)(=O)N2CCc3ccccc3CC2)cc1`, which inhibition is on record?
**A.** 66.3% (active)

**Q.** With `CCCNC(=O)c1sc2c(c1C(=O)Nc1ccccn1)CCCC2` as the compound, how does the inhibition read?
**A.** 47.1% (active)

**Q.** For `COc1ccc(CNC(=O)c2sc(=O)n(Cc3ccc(-c4ccccc4)cc3)c2C)cc1OC`, which inhibition is on record?
**A.** 37.7%

**Q.** With `c1ccc(-c2nc(NCC3CCCO3)c3oc4ccccc4c3n2)cc1` (centres undefined) as the compound, how does the inhibition read?
**A.** 38.2%

**Q.** How did the inhibition turn out when `CCOC(=O)CC1CCCCN1C(=O)c1cc(COc2cccc3cnccc23)on1` (centres undefined) was run?
**A.** 58.9% (active)

**Q.** With `CCCc1cc(=O)oc2cc(C)cc(OCC(=O)NC3CC3)c12` as the compound, how does the inhibition read?
**A.** 59.5% (active)

**Q.** For `COc1ccc(N2CCN(C(=O)CN3C(=O)NC4(CCCCCC4)C3=O)CC2)cc1`, which inhibition is on record?
**A.** 46.6% (active)

**Q.** With `CC(C)C(=O)N1CCN(c2ccccc2NC(=O)c2ccc([N+](=O)[O-])o2)CC1` as the compound, how does the inhibition read?
**A.** 59.1% (active)

**Q.** Which inhibition does the source give for `CN(C)c1ccc(C=c2c3ccccc3n3c2c2ccccc2[n+]3C)cc1` here?
**A.** 107% (active)

**Q.** With `CC(=O)c1ccsc1-c1c(C)cc2oc(=O)cc(-c3ccccc3)c2c1C` as the compound, how does the inhibition read?
**A.** 64.7% (active)

**Q.** Which inhibition does the source give for `O=C1CCCN2N=C(SCC(=O)Nc3ccc(Br)cc3)SC2=N1` here?
**A.** 49.1% (active)

**Q.** With `COc1ccc(NC(=O)COc2cccc3c2CCN(C)C3=O)c(OC)c1` as the compound, how does the inhibition read?
**A.** 65.9% (active)

**Q.** Which inhibition does the source give for `Cc1ccc(-c2csc(NC(=O)c3ccc([N+](=O)[O-])o3)n2)cc1` here?
**A.** 57.5% (active)

**Q.** How did the inhibition turn out when `COc1ccccc1N1CCN(C(=O)C2c3ccccc3Oc3ccccc32)CC1` was run?
**A.** 26%

**Q.** With `COCCn1c(SCC(=O)Nc2ccc(NC(C)=O)cc2)nc2ccccc2c1=O` as the compound, how does the inhibition read?
**A.** 57.9% (active)

**Q.** `O=C(COC(=O)C1CC1)NCCc1ccc(Cl)cc1` was tested. Which inhibition did it give?
**A.** 45.3% (active)

**Q.** Which inhibition does the source give for `COc1ccc(S(=O)(=O)N2CCOCC2)cc1N=Nc1sc(N)nc1-c1ccccc1` here?
**A.** 60.7% (active)

**Q.** `C[C@H](CO)N1C[C@H](C)[C@H](CN(C)Cc2ccncc2)Oc2cc(-c3ccccc3F)ccc2S1(=O)=O` was tested. Which inhibition did it give?
**A.** 64.6% (active)

**Q.** Which inhibition does the source give for `CCCc1cc(=O)oc2cc(OCC(=O)NCc3ccccn3)ccc12` here?
**A.** 55.5% (active)

**Q.** How did the inhibition turn out when `CC(=O)Nc1ccc(NC(=O)CSc2ccc(-c3ccco3)nn2)cc1` was run?
**A.** 49.4% (active)

**Q.** `Oc1[nH]c2ccccc2c1N=NC(=S)N1CCOCC1` was tested. Which inhibition did it give?
**A.** 78.3% (active)

**Q.** Which inhibition does the source give for `COc1ccc(CC(N)c2csc(Nc3ncccn3)n2)cc1` (centres undefined) here?
**A.** 26.2%

**Q.** `Cc1cc(-n2c(C)cc(C(=O)CSc3ncnc4ccccc34)c2C)no1` was tested. Which inhibition did it give?
**A.** 67.2% (active)

**Q.** Which inhibition does the source give for `COc1ccc(S(=O)(=O)N2CCCN(CC(=O)Nc3ccc(OC)c(Cl)c3)CC2)cc1` here?
**A.** 65.8% (active)

**Q.** For `COc1cc2c(=O)[nH]c3cc([N+](=O)[O-])ccc3c2cc1[N+](=O)[O-]`, which inhibition is on record?
**A.** 64.6% (active)

**Q.** How did the inhibition turn out when `O=C(Nc1ccc(N2CCN(Cc3ccccc3F)CC2)cc1)c1ccc([N+](=O)[O-])o1` was run?
**A.** 70.6% (active)

**Q.** Which inhibition does the source give for `Cc1ccc(Cn2cnc3ccccc32)cc1C` here?
**A.** 36.2%

**Q.** With `COc1ccc(N2CC(C(=O)N/N=C/c3ccc(C)cc3)CC2=O)cc1` (centres undefined) as the compound, how does the inhibition read?
**A.** 40%

**Q.** Which inhibition does the source give for `O=C(CCl)Nc1cccc(Oc2cnccn2)c1` here?
**A.** 69% (active)
